Reference: PubChem BioAssay (NCI)
The panel holds about 83,000 compounds, 20% with a hit somewhere; the sample as a whole holds those more often.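 A percent growth of 40 corresponds to 60% growth inhibition; 0 means no net growth; -100 means all cells died. Active threshold: below 10.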 Values without a mark were called inactive. Activity calls are given as the source filed them.

Legend:
Experiment in all cases: NCI-60 one-dose screen, 48 h (100 = growth as untreated, 0 = no growth, -100 = all killed)
Settings in all cases: 10 µM
SR leukemia = system: SR leukemia
RPMI-8226 leukemia = system: RPMI-8226 leukemia
OVCAR-8 ovarian = system: OVCAR-8 ovarian
OVCAR-5 ovarian = system: OVCAR-5 ovarian
OVCAR-4 ovarian = system: OVCAR-4 ovarian
SK-OV-3 ovarian = system: SK-OV-3 ovarian
IGROV1 ovarian = system: IGROV1 ovarian
OVCAR-3 ovarian = system: OVCAR-3 ovarian
HS 578T breast = system: HS 578T breast
NCI/ADR-RES ovarian = system: NCI/ADR-RES ovarian
T-47D breast = system: T-47D breast
BT-549 breast = system: BT-549 breast
MDA-MB-435 melanoma = system: MDA-MB-435 melanoma
SW-620 colon = system: SW-620 colon
MCF7 breast = system: MCF7 breast
HCT-116 colon = system: HCT-116 colon
HCC-2998 colon = system: HCC-2998 colon
KM12 colon = system: KM12 colon
MDA-MB-468 breast = system: MDA-MB-468 breast

Work on `CCCn1c(=O)c2[nH]c(-c3ccc(OCc4nc5ccc(C)cc5[nH]4)cc3)nc2n(CCC)c1=O` yielded a growth (SR leukemia) of 11.6%, a growth (RPMI-8226 leukemia) of 29.3% and a growth (OVCAR-8 ovarian) of 17.3%. The growth (OVCAR-5 ovarian) was 40.6%, the growth (OVCAR-4 ovarian) was 0.252% (active) and the growth (SK-OV-3 ovarian) was 4.62% (active). For the same compound, the growth (IGROV1 ovarian) was 37%, the growth (OVCAR-3 ovarian) was 18.2% and the growth (HS 578T breast) was -12.4% (active). The growth (NCI/ADR-RES ovarian) was 31.7%, the growth (T-47D breast) was -13.2% (active) and the growth (BT-549 breast) was 36.3%. For the same compound, the growth (MDA-MB-435 melanoma) was 49.1%, the growth (SW-620 colon) was 27.5% and the growth (MCF7 breast) was 17.6%. The growth (HCT-116 colon) was 14.6%, the growth (HCC-2998 colon) was 61.6% and the growth (KM12 colon) was 69.7%. The growth (MDA-MB-468 breast) was 16.7%.

`CN1CCCN(Cc2ccc(C(=O)Nc3cccc(Nc4ccc5c(O)cccc5n4)c3)cc2C(F)(F)F)CC1` was tested, and the growth (SR leukemia) was 11.4%, the growth (RPMI-8226 leukemia) was 2.61% (active) and the growth (OVCAR-8 ovarian) was -22% (active). For the same compound, the growth (OVCAR-5 ovarian) was -82.1% (active), the growth (OVCAR-4 ovarian) was -43.5% (active) and the growth (SK-OV-3 ovarian) was -58.9% (active). For the same compound, the growth (IGROV1 ovarian) was -78.9% (active), the growth (OVCAR-3 ovarian) was -35.8% (active) and the growth (HS 578T breast) was -41.2% (active). For the same compound, the growth (NCI/ADR-RES ovarian) was 37.7%, the growth (T-47D breast) was -27.7% (active) and the growth (BT-549 breast) was -75.2% (active). For the same compound, the growth (MDA-MB-435 melanoma) was -96.5% (active), the growth (SW-620 colon) was -92.7% (active) and the growth (MCF7 breast) was -96.5% (active). For the same compound, the growth (HCT-116 colon) was -67.4% (active), the growth (HCC-2998 colon) was -85.3% (active) and the growth (KM12 colon) was -11% (active). For the same compound, the growth (MDA-MB-468 breast) was -94.5% (active).

For `Cc1ccc(-c2nc(Nc3ccccc3C(=O)O)c3ccccc3n2)cc1`, the growth (SR leukemia) was 18.6%, the growth (RPMI-8226 leukemia) was 17.1% and the growth (OVCAR-8 ovarian) was 30.5%. The growth (OVCAR-5 ovarian) was 65.9%, the growth (OVCAR-4 ovarian) was 21.8% and the growth (SK-OV-3 ovarian) was 31.3%. The growth (IGROV1 ovarian) was 31.1%, the growth (OVCAR-3 ovarian) was 6.01% (active) and the growth (HS 578T breast) was -9.53% (active). The growth (NCI/ADR-RES ovarian) was 5.16% (active), the growth (T-47D breast) was 10.7% and the growth (BT-549 breast) was -23.5% (active). For the same compound, the growth (MDA-MB-435 melanoma) was 23.4%, the growth (SW-620 colon) was 14.5% and the growth (MCF7 breast) was 7.7% (active). For the same compound, the growth (HCT-116 colon) was 6.7% (active), the growth (HCC-2998 colon) was 5.44% (active) and the growth (KM12 colon) was 8.37% (active). The growth (MDA-MB-468 breast) was -26.9% (active).

`Cc1ccc(-c2nc(Nc3ccc(S(N)(=O)=O)cc3)c3ccccc3n2)cc1` gave a growth (SR leukemia) of 14.6%, a growth (RPMI-8226 leukemia) of 29.2% and a growth (OVCAR-8 ovarian) of 63.2%. For the same compound, the growth (OVCAR-5 ovarian) was 68.9%, the growth (OVCAR-4 ovarian) was 61.7% and the growth (SK-OV-3 ovarian) was 114%. It also gave a growth (IGROV1 ovarian) of 66.7%, a growth (OVCAR-3 ovarian) of 61.9% and a growth (HS 578T breast) of 90.1%. The growth (NCI/ADR-RES ovarian) was 54.7%, the growth (T-47D breast) was 40.5% and the growth (BT-549 breast) was 75.7%. It also gave a growth (MDA-MB-435 melanoma) of 57%, a growth (SW-620 colon) of 32.2% and a growth (MCF7 breast) of 26.7%. For the same compound, the growth (HCT-116 colon) was 34.7%, the growth (HCC-2998 colon) was -9.82% (active) and the growth (KM12 colon) was 0.051% (active). For the same compound, the growth (MDA-MB-468 breast) was 44.2%.

For `O=C(Cc1ccc2c(c1)CN(C1CCC(=O)NC1=O)C2=O)NCc1cccc2ccccc12` (stereo unspecified), the growth (SR leukemia) was 13.6%, the growth (RPMI-8226 leukemia) was 18% and the growth (OVCAR-8 ovarian) was -3.71% (active). The growth (OVCAR-5 ovarian) was -11% (active), the growth (OVCAR-4 ovarian) was -2.52% (active) and the growth (SK-OV-3 ovarian) was -7.7% (active). For the same compound, the growth (IGROV1 ovarian) was -13.5% (active), the growth (OVCAR-3 ovarian) was -22.3% (active) and the growth (HS 578T breast) was -11.3% (active). The growth (NCI/ADR-RES ovarian) was -18.5% (active), the growth (T-47D breast) was -4.86% (active) and the growth (BT-549 breast) was -52.8% (active). For the same compound, the growth (MDA-MB-435 melanoma) was -15.1% (active), the growth (SW-620 colon) was 5.07% (active) and the growth (MCF7 breast) was 1.22% (active). For the same compound, the growth (HCT-116 colon) was 9.59% (active), the growth (HCC-2998 colon) was -48.6% (active) and the growth (KM12 colon) was -7.26% (active). For the same compound, the growth (MDA-MB-468 breast) was -69.2% (active).

`COc1cc2c(cc1OC)CN(CCCCOc1cc(O)c3c(=O)cc(-c4ccccc4)oc3c1)CC2` was tested, and the growth (SR leukemia) was -13.8% (active), the growth (RPMI-8226 leukemia) was 24.1% and the growth (OVCAR-8 ovarian) was 85.1%. It also gave a growth (OVCAR-5 ovarian) of 114%, a growth (OVCAR-4 ovarian) of 30% and a growth (SK-OV-3 ovarian) of 74.5%. It also gave a growth (IGROV1 ovarian) of 95.8%, a growth (OVCAR-3 ovarian) of 94.9% and a growth (HS 578T breast) of 74.2%. For the same compound, the growth (NCI/ADR-RES ovarian) was 57.4%, the growth (T-47D breast) was 1.69% (active) and the growth (BT-549 breast) was 63.6%. The growth (MDA-MB-435 melanoma) was 67.5%, the growth (SW-620 colon) was 62.8% and the growth (MCF7 breast) was 29.3%. For the same compound, the growth (HCT-116 colon) was 0.234% (active), the growth (HCC-2998 colon) was -7.68% (active) and the growth (KM12 colon) was 80.1%. For the same compound, the growth (MDA-MB-468 breast) was -7.3% (active).

`CN(C)c1nc(NCCNS(=O)(=O)c2ccc(C(=O)/C=C/c3ccccc3)cc2)nc(Nc2ccc(F)cc2)n1` was tested, and the growth (SR leukemia) was -4.76% (active), the growth (RPMI-8226 leukemia) was 18.2% and the growth (OVCAR-8 ovarian) was 41.9%. For the same compound, the growth (OVCAR-5 ovarian) was 38.2%, the growth (OVCAR-4 ovarian) was 25.2% and the growth (SK-OV-3 ovarian) was 97.8%. For the same compound, the growth (IGROV1 ovarian) was 8.78% (active), the growth (OVCAR-3 ovarian) was -42.2% (active) and the growth (HS 578T breast) was 72.9%. For the same compound, the growth (NCI/ADR-RES ovarian) was 15.7%, the growth (T-47D breast) was 25.6% and the growth (BT-549 breast) was 24.9%. For the same compound, the growth (MDA-MB-435 melanoma) was 4.21% (active), the growth (SW-620 colon) was -4.39% (active) and the growth (MCF7 breast) was -82.8% (active). The growth (HCT-116 colon) was -53% (active), the growth (HCC-2998 colon) was -75.7% (active) and the growth (KM12 colon) was -78.4% (active). For the same compound, the growth (MDA-MB-468 breast) was 1.47% (active).

For `COC1=C[C@@]23CCC(=O)N2CCc2cc4c(cc2[C@H]3[C@H]1OC(=O)C(C)(C)O)OCO4`, the growth (SR leukemia) was 96.1%, the growth (RPMI-8226 leukemia) was 92.3% and the growth (OVCAR-8 ovarian) was 109%. The growth (OVCAR-5 ovarian) was 101%, the growth (OVCAR-4 ovarian) was 98.6% and the growth (SK-OV-3 ovarian) was 120%. It also gave a growth (IGROV1 ovarian) of 103%, a growth (OVCAR-3 ovarian) of 106% and a growth (HS 578T breast) of 98.1%. For the same compound, the growth (NCI/ADR-RES ovarian) was 97.4%, the growth (T-47D breast) was 91.6% and the growth (BT-549 breast) was 98.9%. The growth (MDA-MB-435 melanoma) was 98.4%, the growth (SW-620 colon) was 105% and the growth (MCF7 breast) was 92.7%. The growth (HCT-116 colon) was 101%, the growth (HCC-2998 colon) was 103% and the growth (KM12 colon) was 101%. The growth (MDA-MB-468 breast) was 91.5%.

For `COC1=C[C@]23CCC(=O)N2CCc2cc4c(cc2[C@@H]3[C@@H]1OC(=O)CCCC(C)C)OCO4`, the growth (SR leukemia) was 18.2%, the growth (RPMI-8226 leukemia) was 22.4% and the growth (OVCAR-8 ovarian) was 73.9%. The growth (OVCAR-5 ovarian) was 78.4%, the growth (OVCAR-4 ovarian) was 54% and the growth (SK-OV-3 ovarian) was 53.7%. For the same compound, the growth (IGROV1 ovarian) was 43.3%, the growth (OVCAR-3 ovarian) was 45% and the growth (HS 578T breast) was 71.8%. The growth (NCI/ADR-RES ovarian) was 74.9%, the growth (T-47D breast) was 68.3% and the growth (BT-549 breast) was 85.4%. The growth (MDA-MB-435 melanoma) was 74.1%, the growth (SW-620 colon) was 63% and the growth (MCF7 breast) was 1.77% (active). For the same compound, the growth (HCT-116 colon) was 19.2%, the growth (HCC-2998 colon) was 21.8% and the growth (KM12 colon) was 48.7%. The growth (MDA-MB-468 breast) was 6.02% (active).
